From PubChem
Shown are actives, neighbours in structure and some others; about 2.8% of the full set was active somewhere.
ATXN viability: viability counter-screen for ATXN expression inhibitors; S2 cells (HEK-293 line with an ATXN2-luciferase reporter) viability, CellTiter-Fluor protease fluorescence, 24 h; Potency, µM (doses to about 56.7 µM), actives largely listed as cytotoxic; 400,000 tested, 0.49% active; AID 651635; also: nearly all actives have a fitted effect of over 40% in size
TGFb inhibitor: TGF-b pathway inhibition. HepG2 CAGA-GFP TGF-b/SMAD3 reporter, GFP fluorescence, 18 h; TGF-beta stimulated, 500 pg/mL final. Potency, µM (titrated, usually from 46.1 µM), for inactives: top-dose activity, negative = inhibition, hits mostly inhibitors. 410,000 tested, 1.2% active. AID 588855; also: % is scaled to controls: 0 for no effect and ±100 for the full control effect; nearly all actives have a fitted effect of over 65% in size
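First, reporter cells (HEPG2 CAGA-GFP) rested 2 h at 37 degrees C. Next, compounds were pinned in and TGF-beta added to 500 pg/mL final. After 18 h, GFP was imaged per cell and summed per well.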
HepG2 viability: counter-screen for TGF-b inhibitors: cytotoxicity in HepG2 cells; HepG2 CAGA-GFP viability, ATP luminescence, 18 h; Potency, µM (top dose mostly 46.1 µM), for inactives: top-dose activity change, negative = cytotoxicity, actives largely listed as cytotoxic; 410,000 tested, 0.76% active; AID 588856
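HepG2 CAGA-GFP cells (1000/well, DMEM with 1% FBS) received compound, then TGF-beta at 500 pg/mL final, and were incubated 18 hours at 37 degrees C. Viability was read by CellTiter-Glo luminescence. Media-only wells were set as complete cell-killing and DMSO as no toxicity.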
HTT ATP protect: cytoprotection in Huntington HTT-Q103 PC12 cell model. Potency, µM (titrated, usually from 56.4 µM), for the others: cytoprotection (ATP increase), actives largely listed as activators. AID 1471. PC12 HTT-Q103 induced, cytoprotection, ATP luminescence, 40 h. 230,000 tested, 0.14% active; also: % of control where 0% means no effect; nearly all actives have a fitted effect of over 45% in size
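PC12 cells with ecdysone-inducible HTT exon 1 Q103-GFP, induced with 100 nM tebufenozide and co-treated with library compounds in a dose series (1536-well, 1500 cells/well). Cytoprotection read as ATP content by ATPlite luminescence.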
ATXN2 expr inh: inhibitors of ATXN2 expression; HEK-293 ATXN2-luciferase reporter, luminescence, 24 h; Potency, µM (titrated, usually from 57 µM), for the others: at the top dose activity change, negative = inhibition, usual class: inhibitors; 360,000 tested, 0.72% active; AID 1745845; also: % is scaled to controls: 0 for no effect and ±100 for the full control effect; nearly all actives have a fitted effect of over 55% in size
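ATXN2-luciferase reporter cells (luciferase flanked by upstream and downstream ATXN2 gene portions) were treated 24 h at 37 °C with compounds at up to 57 uM. SteadyGlo luminescence gave expression; GF-AFC fluorescence gave viability.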
HttQ103 aggreg: inhibitors of mutant huntingtin aggregate formation in PC12 cells; 220,000 tested, 1.1% active; PC12 HttQ103-GFP aggregates, Acumen cytometry, 40 h; Potency, µM (doses to about 46.1 µM), without a hit: at the top dose activity change, negative = inhibition, actives largely listed as inhibitors; also: % is scaled to controls: 0 for no effect and ±100 for the full control effect; nearly all actives have a fitted effect of over 60% in size
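PC12 cells with ecdysone-inducible HTT exon1 Q103-GFP, induced by 100 nM tebufenozide, given compounds in a concentration series. GFP aggregates (1–25 um, 6 SD above background) counted in lysates by laser-scanning cytometry, 488 nm excitation.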
The depositor's hits bear a star; i = inactive; ? = inconclusive; · = no result given; ! = not confirmed by another sample; [ ] = remark or other dose. Calls follow the shape of the dose curve; as a rule, active = well fitted curve in the direction sought with a large enough effect; inconclusive = small, poorly fitted or top-dose-only effect, or another doubt; inactive = no such curve, though single readings can be large; an effect the other way counts as inactive or inconclusive. Potency is read from the fitted curve at half-maximal effect.

SMILES	ATXN viability	TGFb inhibitor	HepG2 viability	HTT ATP protect	ATXN2 expr inh	HttQ103 aggreg
OCCCNCc1cc2cc3c(cc2nc1N1CCN(c2cccc(Cl)c2)CC1)OCO3	i	·	·	·	·	·
Cc1ccc(CN2C[C@H](Sc3ccccn3)C[C@H]2C(=O)Nc2ccc3sc(C)nc3c2)cc1	i	·	·	·	·	·
CCc1cc(C(=O)NNC(=O)CCN2CCN(c3ccccc3)CC2)sc1C	i	-11%	-30%	·	4%	·
COc1cc(-c2cnc3ccccc3c2)cc2c1OCCN(C(=O)CCC(=O)c1ccc(F)cc1)C2	i	·	·	·	·	·
Cc1c(CC(=O)NCCCC(=O)O)c(=O)oc2cc3c(cc12)CCC(C)(C)O3	i	0%	-3%	·	3.2µM*	·
CN(C)S(=O)(=O)c1ccc(C(=O)NCCSc2c(-c3ccc(Cl)cc3)[nH]c3ccccc23)cc1	?	-13%	-17%	·	-25%	·
CCOc1ccccc1NC(=O)CSc1ncc(S(=O)(=O)c2ccc(C)c(C)c2)c(N)n1	i	8.9µM*	-21%	·	2%	·
C#CCOCCOCCOCCNc1nc(N2CCN(C(=O)CCCCCCCCCCNC(=O)[C@H]([C@@H](C)CC)n3cc(CCCCCN)nn3)CC2)nc(N2CCN(C(=O)CCCCCCCCCCNC(=O)[C@H](CCCCN)n3cc(CCCC(=O)O)nn3)CC2)n1	?	7.1µM*	-68%	·	?	·
CCN(CC)CCNC(=O)c1ccc2nc(-c3ccccc3)c(-c3ccc(CN4CCC(n5c(=O)[nH]c6ccccc65)CC4)cc3)nc2c1	·	·	·	·	27µM*	·
CCOC(=O)c1sc(=S)n(-c2ccc(OC)cc2)c1C	i	0%	-35%	-22%[10 µM]	-6%	-4%[9.22 µM]
O=C(c1cccs1)N1CCCC1	i	-5%	-14%	1%[10 µM]	4%	6%
Cc1ccc(NC(=S)NCCSc2ccc(Cl)cc2)c(C)c1	i	0%	0%	1.8µM*	-8%	6%
O=C(NCCCNc1ccc(C(F)(F)F)cc1[N+](=O)[O-])c1ccc(Cl)cc1	i	?	-33%	-33%	-14%	11µM*
CCCCC[C@H](O)/C=C/[C@H]1C(=O)C=C[C@@H]1C/C=C\CCCC(=O)O	·	·	·	5.6µM*!	·	·
CC(=O)C1=C(c2cccc([N+](=O)[O-])c2)N(C(C)=O)n2c(C)nnc2S1	?	11µM*	11µM*	?	?	?
Oc1ccc(C[C@H]2CN([C@@H](Cc3ccccc3)CN3CCCC3CN3C(=S)NC[C@@H]3Cc3ccccc3)C(=S)N2CC2CCCCC2)cc1 (stereo partly specified)	?	·	·	·	-33%	·
O=C(/C=C\c1ccccc1)NCC(=O)N/N=C/c1ccc(O)cc1O	i	-2%	-14%	·	18µM*	·
COc1ccc(S(=O)(=O)NCc2cccnc2)cc1Br	?	-20%	7.1µM*	·	·	·
O=S(=O)(c1ccc2ccccc2c1)N1CCN(C2CCN(Cc3ccccc3)CC2)CC1	i	-16%	-23%	-17%	-26%	4%
O=C(NNc1ccccc1Br)C(=O)n1ccc2ccccc21	i	-5%	4%	3.5µM*	-2%	2%
COc1ccc(C(=O)/C=C2/C(=O)Nc3ccccc32)cc1	?	?	14µM*	·	?	·
CCc1noc(C)c1C(=O)N1CCOc2ccc(CN3CCN(c4ccccn4)CC3)cc2C1	i	·	·	·	·	·
CCNC(=S)NNC(=O)c1cc(-c2ccc(OC)cc2)nc2ccccc12	i	-3%	7.9µM*	·	-28%	-14%
CCc1c(C2(O)CCCCC2)[nH]c2cc(C(F)(F)F)ccc12	32µM*	?	14µM*	·	?	·
O=C(Nc1ccc(NS(=O)(=O)c2ccccc2)cc1)c1ccc(Cl)cc1	i	6%	0%	·	-27%	·
SMILES	ATXN viability	TGFb inhibitor	HepG2 viability	HTT ATP protect	ATXN2 expr inh	HttQ103 aggreg
CCc1ccc(CN2CCN(C(=O)c3cccc(OC)c3OC)CC2)cc1	i	-12%	-33%	5%[10 µM]	-26%	7.9µM*
O=C(Nc1ccccc1N1CCOCC1)c1ccc([N+](=O)[O-])s1	?	11µM*	-90%	·	?	·
CCN1CCCC1CNC(=O)c1cnn(-c2nccc(-c3ccco3)n2)c1C1CC1 (stereo unspecified)	i	·	·	·	·	·
Cc1ccccc1NC(=O)c1nc(SCc2ccccc2F)ncc1Cl	·	5%	-2%	·	·	·
CCOC(=O)CN[C@@H](C(=O)N1CC[C@H]1C(=O)NCc1ccc(/C(N)=N/O)cc1)C1CCCCC1	i	·	·	·	·	·
CC[N+]1(CC(=O)c2ccc(OC)cc2)CCCCC1	·	5%	7%	·	·	·
NS(=O)(=O)c1cccc2c1C(=O)c1cccc(O)c1C2=O	·	·	·	·	3.1µM*	·
CC(=O)O[C@H]1C[C@@H]2CC[C@H]3[C@H]4C[C@H]([N+]5(C)CCCCC5)[C@@H](OC(C)=O)[C@@]4(C)CC[C@@H]3[C@@]2(C)C[C@H]1[N+]1(C)CCCCC1	·	·	·	·	2%	·
CCC(C(=O)OCCN1CCOC(c2ccccc2)C1C)c1ccccc1 (stereo unspecified)	i	·	·	·	-9%	·
CCOc1ccc(C(=O)Nc2cc(-c3nc4ccccc4[nH]3)ccc2Cl)cc1[N+](=O)[O-]	i	-23%	-43%	-8%[10 µM]	-16%	13µM*
Cc1cc(NCc2ccccc2)n2ncnc2n1	i	1%	1%	-1%[10 µM]	-20%	-1%[9.22 µM]
CC(=O)N[C@H]1[C@@H]([C@H](O)[C@H](O)CO)OC(C(=O)O)=C[C@@H]1N=C(N)N	·	·	·	·	-2%	·
CC(C)(C)n1nnnc1C(c1cccs1)N(Cc1ccc(Cl)cc1)CC1CCCO1 (stereo unspecified)	i	-6%	-21%	-47%	?	14µM*
CCOC(=O)C1=C(N)c2ccccc2CC1C1CCCC1 (stereo unspecified)	i	13µM*	-116%	21%[10 µM]	·	-4%[9.22 µM]
CCCCc1c(-c2ccccc2OC)ncn1CCc1cccc(OC)c1	32µM*	·	·	·	?	·
